According to PubChem BioAssay AID588855 (National Center for Advancing Translational Sciences (NCATS), 2011):
About 5,000 (1.2%) of roughly 410,000 compounds were called active. A call without a number means that no potency is given here. Inconclusive results (about 13%) are left out. Calls come from the whole dose curve; as a rule, active = well fitted inhibition curve with a large enough effect; inconclusive = small, poorly fitted or top-dose-only effect; inactive = no such curve, though single readings can be large or run the other way. Only a selection was taken, and actives are over-represented in it overall.

Experiment: qHTS for Inhibitors of TGF-b; note: nearly all actives have a fitted effect of over 65% in size
Conditions: HepG2 CAGA-GFP TGF-b/SMAD3 reporter, GFP fluorescence, 18 h, TGF-beta stimulated, 500 pg/mL final; series mostly up to 46.1 µM
Description: TGF-b is a main component in the TGF-b signaling pathway which plays diverse roles in cellular and development pathways. TGF-b is the mediated by the transcription factors Smads. Although the Smad-dependent pathway is the primary canonical TGF-b signaling node, TGF-b1 can also activate alternative signaling pathways, including those involving MAPK (ERK, JNK and p38). This interaction may mediate or enhance Smad-dependent responses, or can exert Smad-independent effects. The complexity of this signaling cascade allows the TGF-b superfamily to perform unique, overlapping or redundant functions. We believe that targeting the TGF-beta pathway at the Smad-transcription factor level may eliminate the consequences of disrupting the entire pathway and offer specificity without affecting other signaling pathways. Smad3 is the primary transducer of TGF-b's signals and Smad3 regulates many functions attributed to TGF-b signaling. We hypothesize that Smad3 inhibitors will selectively eliminate Smad3-specific TGF-beta signals without undesired off-target effects. We aim to identify Smad3-small molecule antagonists using a quantitative high throughput screening (qHTS) approach.
A high-throughput assay was developed to screen the NIH Molecular Libraries Small Molecule Repository (MLSMR). This is a cell based assay, where TGF-b is tagged with GFP. A counterscreen is run that looks at cytotoxicity (please see summary AID).
MH087449NIH Chemical Genomics Center [NCGC]
NIH Molecular Libraries Probe Centers Network [MLPCN]
Assay Submitter (PI): Sushil Rane, National Institute of […]
Suspensions of trypsinized HEPG2 CAGA-GFP cells were dispensed into white, tissue culture-treated, solid 1536-well plates at 5uL/well (1000 cells/well final concentration) in DMEM medium supplemented with 1% FBS. Plates were incubated at 37 degrees C for 2 hours, after which 23 nL of compounds or DMSO were delivered to each well using a pin tool. One uL of recombinant TGF-beta in DMEM (1% FBS) was then dispensed (500 pg/mL final concentration), and plates were incubated at 37 degrees C for 18 hours. The plates were measured on an Acumen eX3 Explorer plate reader for GFP fluorescence (ex488/em500-530). GFP values were calculated by determining the mean GFP fluorescence of individual cells, and compiling these values for each well to determine a total well GFP signal. The %Activity was determined from the corrected fluorescence values. A titration of the known TGF-B inhibitor SB431542 was included to monitor plate performance, while unstimulated HEPG2 (-TGF-B) control wells were used to normalize %Activity of identified inhibitors; unstimulated wells corresponded to 100%Activity (full inhibition), while stimulated cell controls (+DMSO) were used to normalize 0%Activity (no inhibition).
Concentration-response curves were fitted to the signals arising from the resulting fluorescence. The concentration-effect curves were then classified based on curve quality (r2), response magnitude and degree of measured activity, and compounds were subsequently categorized based on their curve class.
Potency is the fitted concentration of half-maximal effect.

Structure (SMILES) | Potency
COC(=O)C1=C(c2cc3ccccc3s2)C[C@@H]2CC[C@H]1N2C(=O)NCCO | inactive
CCC(C)(O)C(=O)OC1C(=O)OC2CC3C(C)=CC(=O)C(O)C3(C)C3C4(O)OCC23C1C(C)C4O (configuration not stated) | 0.355 µM (active)
COc1ccc(C2C=C(C)Oc3c2c(=O)oc2ccccc32)cc1OC (configuration not stated) | inactive
Cc1ncoc1C(=O)NCC1=C(c2cccc3ccccc23)C[C@@H]2CC[C@H]1N2Cc1ccco1 | inactive
CC(=O)Nc1ccc(CC#N)cc1 | inactive
CC1(C)Cc2c(C#N)c(N3CCNCC3)nc(-c3ccco3)c2CS1 | inactive
Cc1nnc(NC(=O)c2cccn(Cc3cccc(F)c3)c2=O)s1 | inactive
CN1CCN(/N=C/c2c[nH]c3ccccc23)CC1 | inactive
Cc1nc2ccccn2c1P(=S)(N1CCCCC1)N1CCCCC1 | inactive
COc1cc(C2c3cc4c(cc3C(O)C3COC(=O)C23)OCO4)cc(OC)c1OC (configuration not stated) | inactive
CCOC(=O)C(O)(c1ccc(N=Cc2ccccc2O)c(C)c1)C(F)(F)F (configuration not stated) | inactive
N#Cc1c(Cl)c(Cl)c(Cl)c(C#N)c1Cl | 0.251 µM (active)
COc1c(O)ccc2c1-c1c3c(cc4c1C(C2)N(C)CC4)OCO3 (configuration not stated) | inactive
O=C1CC(=O)N(Cc2ccccc2)C(=O)N1CCCCCCN1C(=O)CC(=O)N(Cc2ccccc2)C1=O | inactive
CC12CCC(O)CC1CCC1C2CCC2(C)C(C(=O)CC(O)C(F)(F)F)CCC12 (configuration not stated) | inactive
CSCCC(c1nnnn1C(C)(C)C)N1CCC(n2c(=O)[nH]c3ccccc32)CC1 (configuration not stated) | inactive
O=C(Oc1ccc2c(c1)CCC2)N1CCOCC1 | inactive
COc1cc(C(c2c(O)c3ccccc3oc2=O)c2c(C)n(C)n(-c3ccccc3)c2=O)ccc1O (configuration not stated) | inactive
O=c1c2ccccc2nc(/C=C/c2ccc(F)cc2)n1-c1ccccc1O | 10 µM (active)
COc1ccccc1OC(=O)c1ccc(C)c(S(=O)(=O)N2CCOCC2)c1 | inactive
Cn1c(O)c(C=NCCCC(=O)O)c(=O)n(C)c1=O | inactive

Structure (SMILES) | Potency
O=C(N/N=C/c1c(O)n(Cc2ccccc2)c(=O)[nH]c1=O)c1ccccc1 | inactive
COc1ccc(NC(=O)N2Cc3ccccc3-n3nncc3C2)cc1 | inactive
Cc1nc2ccccc2c(=O)n1-c1ccc(Cl)cc1Cl | inactive
O=C1C2CCN(CC2)C1(CO)CO | inactive
CC(=O)OC1C2(CC3N4C(=O)C5(CO)SSC4(CC31O)C(=O)N5C)OC(C)C(C)(C)C2=O (configuration not stated) | 0.794 µM (active)
CCN(CC)C(=O)c1ccc(NC(=O)c2sccc2-c2ccccc2)cc1 | inactive
ClCCN(CCCl)c1ccc(C=Nc2ccc(/C=C/c3ccnc4ccccc34)cc2)cc1 | inactive
CC(=O)c1ccc(OC(NC(=O)Cc2ccccc2)C(Cl)(Cl)Cl)cc1 (configuration not stated) | inactive
COc1ccc2cc1Oc1ccc(cc1)C[C@H]1c3cc(c(OC)cc3CCN1C)Oc1c(O)c(OC)cc3c1[C@H](C2)N(C)CC3 | 7.94 µM (active)
CN(C)/C=C(\C=[N+](C)C)c1[nH]ncc1[N+](=O)[O-] | inactive
CC(C)CN1Cc2cc(N3CCCCC3)ccc2-n2nncc2C1 | inactive
CN(C(=O)c1cccc(NC(=O)Cc2cccc([N+](=O)[O-])c2)c1)C1CCCCC1 | 20 µM (active)
CO[C@H]1[C@@H](O)[C@@H](C)O[C@H](O[C@H]2[C@H](Oc3cccc4c(O)c5c(=O)oc6ccc(C)c7c(=O)oc(c34)c5c67)O[C@H](C)[C@H](O)[C@@H]2O)[C@@H]1O | inactive
c1ccc(N2Cc3ccccc3-n3nncc3C2)nc1 | inactive
O=C(O)/C=C/c1ccc2c(c1)OCO2 | inactive
O=Cc1cn(Cc2ccc(F)cc2Cl)c2ccccc12 | 8.91 µM (active)
CNC(=O)N(C)c1nnc(C(C)(C)C)s1 | inactive
CN(C)P(=S)(Nc1ccccc1)C(Cl)(Cl)Cl (configuration not stated) | inactive
O=c1[nH]c(CN2CC=C(c3ccccc3)CC2)nc2scc(-c3cccs3)c12 | inactive
CCn1cc(CN2CCCC(C(=O)c3cccc(C(F)(F)F)c3)C2)cn1 (configuration not stated) | inactive
CC(=O)C1(O)CCC2C3CCC4=C(Cl)C(=O)CCC4(C)C3CCC21C (configuration not stated) | inactive

Structure (SMILES) | Potency
COC(=O)C1=C(c2ccc(OCc3ccccc3)cc2)C[C@@H]2CC[C@H]1N2C(=O)NCc1cccc(F)c1 | inactive
COc1ccc2c(c1O)-c1cccc3c1[C@@H](C2)N(C)CC3 | inactive
Cc1cccc(Cn2cccc(C(=O)Nc3ccc4c(c3)OCCO4)c2=O)c1 | 10 µM (active)
CC1=C(C(=O)Nc2ccccc2)S(=O)(=O)CCO1 | inactive
C[C@]12CC[C@H](O)C[C@H]1CC[C@@H]1C2CC[C@]2(C)[C@@H](C3=CC(=O)OC3)[C@@H](O)C[C@]12O (some centres not stated) | 11.2 µM (active)
O=C(O)c1cc[c]([Sb](=[O])([OH])[OH])cc1[N+](=O)[O-] | inactive
Cn1cc(/C=C/c2nc3ccccc3c(=O)n2-c2ccccc2)c2ccccc21 | inactive
CC1CCCCN1Cc1cccnc1 (configuration not stated) | inactive
C[C@]12CCC3C(CC[C@H]4C[C@@H](O)CC[C@]34C)C1CC[C@@H]2O (some centres not stated) | inactive
COc1ccc2c(c1)NP(=S)(c1ccccc1)N2 (configuration not stated) | inactive
CC(C)(C)c1ccc(CN2C(=O)CN=C(c3ccccc3)c3ccccc32)cc1 | 11.2 µM (active)
C[C@H]1CN([C@@H](C)CO)C(=O)CCCn2nncc2CO[C@H]1CN(C)C(=O)Oc1cccc2ccccc12 | inactive
CN(C)CCN(CC1CCCN(Cc2ccccc2F)C1)C(=O)Cc1ccc(F)c(F)c1 (configuration not stated) | inactive
C[C@H]1CN([C@@H](C)CO)C(=O)CCCn2nncc2CO[C@H]1CN(C)C(=O)Oc1ccccc1 | inactive
Cc1ccccc1NC(=O)COC(=O)c1cc(C)n(C2CC2)c1C | inactive
CC[C@H]1CN2CCc3cc(OC)c(OC)cc3[C@@H]2C[C@@H]1C[C@H]1NCCc2cc(OC)c(OC)cc21 | 0.0891 µM (active)
Cc1ccc(OC(=O)N(C)C[C@@H]2OCc3cnnn3CCCC(=O)N([C@H](C)CO)C[C@@H]2C)cc1 | inactive
CCOc1cccc(=NC2CCCCC2)c2c(C)[nH]c(C)c12 | 10 µM (active)
O=c1c2ccccc2nc(CBr)n1-c1ccc(Cl)cc1 | inactive
CCOC(=O)CNC(=O)N1Cc2cc(N3CCCCC3)ccc2-n2nncc2C1 | inactive
